Records with an inconclusive call do not appear. A number with no mark means an inactive call. Active and inactive are the calls of the source. The call rests on the fitted dose curve; in most records, active means well fitted inhibition curve with a large enough effect; inconclusive means small, poorly fitted or top-dose-only effect; inactive means flat fitted curve, though single readings scatter.
Each compound was assayed against Calcium and integrin-binding protein 1 (Homo sapiens) (UniProt Q99828) (assay: Primary qHTS for Identification of Calcium Integrin Binding Protein 1 (CIB1) Competitor (AID 1508620; further: top concentration of the series differs between compounds)). Settings: CIB1-GST / FITC-alphaIIb peptide fluorescence polarization; series mostly up to 57.7 µM; activity change, negative = inhibition: at the top concentration.
Calcium and integrin-binding protein 1 (Homo sapiens), sequence (Q99828 whole entry, looked up): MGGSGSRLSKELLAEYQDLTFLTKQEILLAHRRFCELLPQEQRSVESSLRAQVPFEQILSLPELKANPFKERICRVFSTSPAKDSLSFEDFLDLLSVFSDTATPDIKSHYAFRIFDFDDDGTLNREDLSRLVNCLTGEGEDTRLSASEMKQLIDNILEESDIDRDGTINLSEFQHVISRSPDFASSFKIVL
Method in brief: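 Fluorescence polarization competition: GST-tagged CIB1 (1 uM final) preincubated with compound 15 min at room temperature, then FITC-labelled alphaIIb peptide (100 nM final) added. After 15 min at room temperature, polarization read at Ex 480/Em 540.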
On the % scale 0 is the no-effect control and ±100 the full control effect.

Row | SMILES | activity change, negative = inhibition | Potency
1 | CNc1nc(-c2ccc3c(N)n[nH]c3c2)cc(N2C[C@@H](C(=O)NC3CCCCC3)CC[C@@H]2C)n1 | -5.55% | –
2 | CN1c2ccccc2C(=O)N2CCc3c([nH]c4ccccc34)C21 (configuration not stated) | – | inactive
3 | O=C(c1ccc(F)c(F)c1Nc1ccc(I)cc1F)N1CC(O)([C@H]2CCCCN2)C1 | -0.49% | –
4 | CC[C@H](C)n1cc(C)c2c(C(=O)NCc3c(C)cc(C)[nH]c3=O)cc(-c3ccc(N4CCNCC4)nc3)cc21 | -0.636% | –
5 | CC1CNc2c(cccc2S(=O)(=O)N[C@@H](CCCN=C(N)N)C(=O)N2CC[C@@H](C)C[C@@H]2C(=O)O)C1 (some centres not stated) | -3.18% | –
6 | N#CC(c1ccc(Cl)cc1)c1c(Cl)cc(-n2ncc(=O)[nH]c2=O)cc1Cl (configuration not stated) | -0.972% | –
7 | C#C[C@]1(O)CC[C@H]2[C@H]3CCc4cc(OC)ccc4[C@H]3CC[C@@]21C | -2.59% | –
8 | CSc1cccc(Nc2ncc3cc(-c4c(Cl)cccc4Cl)c(=O)n(C)c3n2)c1 | 0.529% | –
9 | CCC[C@H](N[C@@H](C)C(=O)N1[C@@H]2CCCC[C@H]2C[C@H]1C(=O)O)C(=O)OCC | -2.46% | –
10 | C=CC[N+]1([C@H]2C[C@H]3[C@@H]4CC[C@H]5C[C@H](O)[C@@H](N6CCOCC6)C[C@]5(C)[C@@H]4CC[C@]3(C)[C@H]2OC(C)=O)CCCC1 | -0.125% | –
11 | Cc1ccc(NC(=O)c2cccc(N(C)C)c2)cc1NC(=O)c1ccc(O)cc1 | 1.82% | –
12 | OC1CCC(Nc2ncc3nc(Nc4c(F)cc(F)cc4F)n([C@@H]4CCOC4)c3n2)CC1 (some centres not stated) | -3.74% | –
13 | CCn1c(-c2nonc2N)nc2cncc(CNC3CCNCC3)c21 | – | inactive
14 | C[C@@H]1[C@H](O)[C@@H](C)C=CC=CC=CC=CC=CC=CC=C[C@H](O[C@@H]2O[C@H](C)[C@H](O)[C@H](N)[C@@H]2O)C[C@@H]2O[C@](O)(C[C@@H](O)C[C@@H](O)[C@H](O)CC[C@@H](O)C[C@@H](O)CC(=O)O[C@H]1C)C[C@H](O)[C@@H]2C(=O)O | 19.9% | –
15 | CC=C1C2C=C(C)CC1(N)c1ccc(=O)[nH]c1C2 (configuration not stated) | -12.2% | –
16 | CC1(C)OC2CC3C4CC(F)C5=CC(=O)C=CC5(C)C4C(O)CC3(C)[C@]2(C(=O)CO)O1 (some centres not stated) | -3.64% | –
17 | CCCCN(CCCC)CC(O)c1cc(Cl)cc2c1-c1ccc(Cl)cc1C2=Cc1ccc(Cl)cc1 (configuration not stated) | -1.26% | –
18 | O=C(Nc1ccccc1)Nc1ccc(-c2ccc(C(=O)[C@H]3CCC[C@H]3C(=O)O)cc2)cc1 | -7.39% | –
19 | CC(=O)N1CCN(c2ccc(OCc3nn(C)c(C)c3-c3cccc4c(CCCOc5cc(C)c(Cl)c(C)c5)c(C(=O)O)n(Cc5cccnc5)c34)cc2)CC1 | -7.58% | –

Row | SMILES | activity change, negative = inhibition | Potency
20 | CN[C@@H](C)[C@H]1[C@H](O)C[C@@]2(C)[C@@H]3CC[C@H]4C(C)(C)[C@@H](NC)CC[C@@]45C[C@@]35CC[C@]12C | – | inactive
21 | C[C@@]1(C(=O)Nc2ccc(F)nc2)CCCN1c1nc(Nc2cc(C3CC3)[nH]n2)c2cccn2n1 | – | inactive
22 | CN(C)c1ccccc1CN1CCCN(Cc2ccccc2N(C)C)C1c1ccncc1 | 0.94% | –
23 | O=C(O)c1nc(=O)[nH]c(=O)[nH]1 | 1.53% [at 30.2 µM] | –
24 | CN(C)S(=O)(=O)c1ccc2c(c1)C(=Cc1cc3c([nH]1)CCCC3)C(=O)N2 | 24.1% | –
25 | COC1CCC(C(=O)c2ccc3nc4c(cc3c2)CCCO4)CC1 (configuration not stated) | -1.09% | –
26 | CCCCC[C@H](O)C=C[C@H]1[C@H](O)CC(=O)[C@H]1CCCCCCC(=O)O | -8.85% | –
27 | COc1cc2ncn(-c3cc(OCc4ccccc4S(C)(=O)=O)c(C#N)s3)c2cc1OC | 3.22% | –
28 | COc1ccc(-c2cc3nccn3c(Nc3ncccc3C(N)=O)n2)cc1OC | – | inactive
29 | CC(=O)OCC(=O)[C@@]1(O)CC[C@H]2[C@@H]3CCC4=CC(=O)C=C[C@]4(C)[C@@H]3[C@@H](O)C[C@@]21C | 2.51% | –
30 | CN(CC=CC#CC(C)(C)C)Cc1cccc2ccccc12 | -2% | –
31 | COc1ccc2c(c1)c(C1=C(c3c[nH]c4ccccc34)C(=O)NC1=O)cn2CCCN(C)C | -17.4% | –
32 | O=C(O)C1=CC(O)C(O)[C@H](O)C1 (some centres not stated) | 2.32% | –
33 | COc1ccc(Cn2ccc3ccc(C(=O)NO)cc32)cc1 | – | inactive
34 | CCCCC(C=O)NC(=O)C(CC(C)C)NC(=O)OCc1ccccc1 (configuration not stated) | -1.53% | –
35 | CCCCc1ccc(NS(=O)(=O)c2ccc(C)c(C(=O)N3CCN(c4cccc(C)c4C)CC3)c2)cc1 | -8.22% | –
36 | Fc1ccc(CNc2ncnc3ccc(F)cc23)cc1 | – | inactive
37 | CCN1CCN(c2ccc(Nc3cc(N(C)C(=O)Nc4c(Cl)c(OC)cc(OC)c4Cl)ncn3)cc2)CC1 | – | inactive
